Reference: the supplement of paper PMC12636033
± gives the standard deviation of the averaged measurements. In all, about 33,000 sequences were measured (“E-score (rank enrichment, -0.5 to 0.5)”: median about -0.0075, highest 2% from about 0.23 on). The entries come from a sample that favours the highest values as a whole.

What follows are sequences tested on WT Max(13-93) synthetic (M65Nle) (assay: PBM 8-mer E-score (E-score (rank enrichment, -0.5 to 0.5)); higher = stronger preferential binding).
Method: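 Protein binding microarray (universal PBM chip covering all 10-mers in fixed probe flanks) with chemically synthesized human Max(13-93) bHLH-LZ analogs (not full-length Max) bearing noncanonical residues (hArg, Tha, Aib, Nle at 65) and aromatic Cys staples. Read-out per 8-mer (and its reverse complement): E-score (rank-based enrichment, -0.5 to 0.5) and Z-score of median probe intensity.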

Sequence	PBM 8-mer E-score
ATAGGCGG	0.057 ± 0.12
AATGAATT	0.128 ± 0.086
AAATGTAA	0.0766 ± 0.017
CTCGTTCC	-0.0941 ± 0.0052
GATTATTA	0.146 ± 0.14
ACCATGCC	0.00171 ± 0.051
ACTTAAAC	0.0371 ± 0.073
GATAACCA	0.24 ± 0.037
CCCTCCCC	0.171 ± 0.15
CGCCTTAG	-0.0361 ± 0.042
AGGCGAAG	-0.078 ± 0.072
ACATGCAT	0.302 ± 0.039
AGAGACCG	-0.14 ± 0.044
AACATAGT	0.0321 ± 0.091
AAAGCATT	0.14 ± 0.0086
CTCAAAGC	-0.0195 ± 0.016
AGGGGTCC	-0.221 ± 0.0076
CACCTAAC	-0.189 ± 0.12
CACACATA	0.0464 ± 0.029
AGTCTGTG	-0.264 ± 0.097
AACCGCAT	-0.102 ± 0.13
CCGACACA	-0.052 ± 0.075
TCACGTCA	-0.00158 ± 0.0094
CATGTGGA	0.324 ± 0.032
AGTCACAC	0.0956 ± 0.0018

Sequence	PBM 8-mer E-score
CGTGGGGC	0.119 ± 0.11
AACGCAGC	-0.1 ± 0.048
ATTTTATA	0.229 ± 0.058
AATGCCGC	-0.0772 ± 0.0051
CCCACGCG	0.31 ± 0.011
CAGGGGTC	-0.0985 ± 0.052
GATAACTA	0.235 ± 0.061
AGCTTCAA	0.106 ± 0.021
AAAAATTT	0.14 ± 0.091
TACATGAA	0.11 ± 0.053
CTTGAAAA	0.0938 ± 0.0069
CCTAAGCG	-0.0916 ± 0.0045
AGACAACG	0.246 ± 0.068
GATAGGTA	0.24 ± 0.073
TCATATAA	0.15 ± 0.064
ATCAAGCA	0.113 ± 0.0099
ACCAGAAA	0.0691 ± 0.0064
CGTCGGGA	-0.106 ± 0.096
CACGTGAC	0.4879 ± 0.0015
ACGTGCCG	0.206 ± 0.029
ATTTCTAC	0.247 ± 0.043
CTCATGTA	0.138 ± 0.03
AGGTGGCG	0.13 ± 0.021
AATACATA	0.211 ± 0.11
AATGTAAT	0.12 ± 0.11

Sequence	PBM 8-mer E-score
CTGCCCCC	-0.128 ± 0.089
TGCTGTAA	0.00145 ± 0.0042
GCACACGC	0.284 ± 0.051
CGCTAAGC	-0.187 ± 0.092
CGTGCACG	0.293 ± 0.049
CTATGGTA	0.0296 ± 0.11
ATCAAACA	0.238 ± 0.041
AATATACT	0.104 ± 0.069
AAACCCTG	0.124 ± 0.14
AGAGCTAG	-0.0196 ± 0.051
CACACAAA	0.103 ± 0.13
ATTGAAAA	0.254 ± 0.087
ATCGCGCA	-0.034 ± 0.026
CATCAAAA	0.0623 ± 0.033
TCTTACCA	-0.0372 ± 0.041
AGCTCTCA	-0.0708 ± 0.13
CACACGAG	0.105 ± 0.0042
ATGACAAT	0.264 ± 0.018
GATAAAGC	0.179 ± 0.094
TGTACACA	0.159 ± 0.071
CTCCCAGA	-0.18 ± 0.049
CTATATAA	0.0196 ± 0.063
AGGACAAT	0.183 ± 0.045
AGACGTAG	0.0572 ± 0.041
AAGTTAAT	0.234 ± 0.036

Sequence	PBM 8-mer E-score
ATACATTG	0.168 ± 0.05
ACATGGCC	0.232 ± 0.14
CAACGTGA	0.259 ± 0.05
CTTCACCC	0.151 ± 0.046
CAAGCATC	0.00917 ± 0.063
GACGTGCA	0.132 ± 0.021
ATATTGAA	0.114 ± 0.03
ATAACCAG	0.113 ± 0.031
AAACGCAG	-0.069 ± 0.017
AAAATATC	0.098 ± 0.12
CACGAGGC	0.252 ± 0.079
TCGGGCCA	-0.185 ± 0.0072
AACGTGTC	0.189 ± 0.014
GACATACA	0.162 ± 0.037
CTGAAAAA	-0.141 ± 0.0094
CAACATAA	0.167 ± 0.0094
ATATATGG	0.244 ± 0.055
AAAGATAC	0.00254 ± 0.17
ATTAAGTC	0.2923 ± 0.0026
GCTATATA	0.146 ± 0.04
ACCACATC	0.0678 ± 0.067
AATGTATA	0.211 ± 0.048
ATTACTAG	-0.00575 ± 0.14
CACACGCA	0.174 ± 0.028
CCGTGTCA	0.0378 ± 0.022

Sequence	PBM 8-mer E-score
CACGGTAG	-0.0473 ± 0.022
AGGGTTTA	0.152 ± 0.0074
ATAACTAC	0.239 ± 0.077
CGTGCCCA	-0.00988 ± 0.079
AACACGCA	0.134 ± 0.0072
ACAAAAAC	0.215 ± 0.07
AAGAACTA	0.204 ± 0.045
CTAAGGAG	-0.143 ± 0.011
CATGGAAG	0.251 ± 0.028
CCCCGCCC	0.369 ± 0.062
CACGTGCC	0.472 ± 0.0067
GGTTTGAA	0.145 ± 0.0079
ACATGCAA	0.185 ± 0.073
ACAAGCAC	0.0152 ± 0.013
CTGAAGCC	-0.13 ± 0.039
ACGTGTTA	0.333 ± 0.053
CCTACTAA	-0.0419 ± 0.0019
CTGATTTA	0.0789 ± 0.0019
CCAGAATA	-0.0319 ± 0.024
AACCATTC	0.0337 ± 0.04
TAGGCCAA	-0.0597 ± 0.035
AATGTATG	0.255 ± 0.086
GGCGGGGA	0.303 ± 0.031
ATATACAG	0.234 ± 0.0072
AACAATAG	-0.112 ± 0.17

Sequence	PBM 8-mer E-score
AATGTTGA	-0.0484 ± 0.091
ATACGCAC	0.0776 ± 0.052
CACGCGTG	0.349 ± 0.015
GGGCCATA	0.00373 ± 0.018
ATCTGATC	-0.138 ± 0.17
ACATGGTG	0.233 ± 0.045
AAAATATA	0.254 ± 0.032
CACGTAGC	0.0038 ± 0.017
CTTTGCCA	-0.107 ± 0.097
AATCATGT	0.235 ± 0.066
TATGCTGA	-0.0828 ± 0.1
AACGGTAC	0.0818 ± 0.035
ACACATAA	0.214 ± 0.066
CTTAATGA	0.0202 ± 0.07
ATATTCAC	0.234 ± 0.022
ATTATCCC	0.073 ± 0.014
CCGCCCCG	0.236 ± 0.075
AAAGCAAT	0.0889 ± 0.03
AAGCGTAG	-0.0452 ± 0.033
CCAGCCCA	-0.176 ± 0.14
TAGTCAAA	0.14 ± 0.09
CCTCGATA	-0.157 ± 0.014
CACGCCTG	0.0753 ± 0.081
ATAATGCA	0.161 ± 0.072
TACATGCA	0.196 ± 0.084

Sequence	PBM 8-mer E-score
GGAGCTTA	-0.168 ± 0.098
CTACGTCC	-0.0109 ± 0.12
ATAAAACG	0.163 ± 0.16
AACATACC	0.0333 ± 0.06
CCGTGAGC	-0.142 ± 0.048
ATATGTGG	0.292 ± 0.015
AAGGCAAG	0.149 ± 0.045
ATCACATG	0.37 ± 0.017
TACGCCAA	0.0646 ± 0.021
ACCGCGTA	0.0537 ± 0.048
CTGCCAAC	-0.111 ± 0.013
GTGTCCTA	-0.012 ± 0.016
AATATATA	0.175 ± 0.01
CAACTATA	0.119 ± 0.098
AAAACGTC	0.0934 ± 0.022
GCTCGCCA	-0.0485 ± 0.054
ACTATTAA	0.133 ± 0.0048
CCCTCCTA	0.0972 ± 0.061
AACCCGCC	-0.0368 ± 0.068
CCACGTAG	-0.0793 ± 0.044
AACTATTG	0.139 ± 0.033
CTTACTAC	0.08987 ± 0.00056
CATATTAC	0.156 ± 0.05
